# Screens (PubChem)
# The list is not random: actives were taken first. Their share in the collection is about 15%.
# ELG1 repair inh: ELG1-dependent DNA repair inhibition; HEK293T ELG1-luciferase reporter, luminescence, 16 h; DNA damage induced by 5-fluorouridine; Potency, µM (series often up to 46.1 µM), usual class: inhibitors; 2.3% of 330,000 active; AID 504467; further: nearly all actives have a fitted effect of over 55% in size
#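 Overnight (16 hr) co-exposure of 2,000 cells/well to 5-fluorouridine and compound at 37 °C preceded detection. Luciferase was quantified via ONE-Glo luminescence; loss of signal denotes inhibition.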
# Gal4-VP16 FLuc: counter-screen for ROR gamma inhibitors: Gal4-VP16 reporter; Drosophila S2 Gal4-VP16 UAS-luciferase, luminescence, 20 h; Potency, µM (highest dose often 53.6 µM), actives largely listed as inhibitors; 3.5% of 310,000 active;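 further: Gal4-VP16 expression switched on by copper sulfate through the metallothionein promoter; nearly all actives have a fitted effect of over 50% in size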
# DT40 TDP1 CPT: growth inhibition of DT40 Tdp1-/-;hTDP1 cells with camptothecin (screen for TDP1 inhibitors); chicken DT40 Tdp1-/-;hTDP1 cells + 20 nM CPT, ATP luminescence, 48 h; Potency, µM (top dose mostly 46.2 µM), actives largely listed as inhibitors; 12% of 420,000 active; AID 686979; further: nearly all actives have a fitted effect of over 55% in size
#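 Cell growth measured by CellTiter-Glo luminescence after a minimum 48 h, 37 C compound exposure with 20 nM CPT in Tdp1-knockout DT40 cells stably expressing hTDP1, seeded 400/well; qHTS titration format.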
# ALOX12 inh: blocks human arachidonate 12S-lipoxygenase. P18054. purified 12hLO, xylenol orange hydroperoxide absorbance. Potency, µM (titrated, usually from 108 µM), hits mostly inhibitors. 1.1% of 580,000 active. AID 1671190
#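 Purified human 12hLO at 150 nM in 25 mM Hepes, 0.01% Triton X-100, pH 7.0, preincubated 15 min at room temperature with compound. Reaction started with 40 uM arachidonic acid, 30 min at room temperature. Hydroperoxide measured by Fe-xylenol orange, 573/405 nm absorbance ratio.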
# RORg inh: inhibitors of mouse ROR gamma transcriptional activity | P51450 | Drosophila S2 Gal4-RORgamma UAS-luciferase reporter, 20 h | Potency, µM (titrated, usually from 53.6 µM), actives largely listed as inhibitors | 5.4% of 310,000 active | AID 2551; further: nearly all actives have a fitted effect of over 60% in size
# Target sequence (P51450 whole entry, looked up, the tested form may be a part): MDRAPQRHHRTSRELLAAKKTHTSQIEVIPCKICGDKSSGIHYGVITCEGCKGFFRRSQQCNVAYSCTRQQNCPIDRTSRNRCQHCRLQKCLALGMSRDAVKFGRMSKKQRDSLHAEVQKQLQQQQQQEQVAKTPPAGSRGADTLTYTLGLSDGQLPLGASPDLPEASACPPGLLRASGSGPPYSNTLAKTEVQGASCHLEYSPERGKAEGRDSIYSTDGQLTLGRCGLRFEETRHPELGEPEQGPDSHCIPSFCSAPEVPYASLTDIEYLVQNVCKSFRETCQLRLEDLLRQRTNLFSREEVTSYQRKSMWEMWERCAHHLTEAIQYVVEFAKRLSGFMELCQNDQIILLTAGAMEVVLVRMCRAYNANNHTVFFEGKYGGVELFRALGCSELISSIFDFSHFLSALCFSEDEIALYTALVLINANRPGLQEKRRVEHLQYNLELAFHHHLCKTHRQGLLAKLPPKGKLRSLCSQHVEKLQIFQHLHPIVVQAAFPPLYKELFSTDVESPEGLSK
#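 In this cell-based reporter format, copper sulfate (700 uM final) drives Gal4–ROR gamma fusion expression from a metallothionein promoter in Drosophila Schneider cells; compounds preincubated 1 hr, reporter read after 20 hr at ambient temperature.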
# DT40 TDP1 no CPT: qHTS for Inhibitors of human tyrosyl-DNA phosphodiesterase 1 (TDP1): qHTS in cells in absence of CPT | Potency, µM (top dose mostly 46.2 µM), actives largely listed as inhibitors | 15% of 420,000 active | DT40 Tdp1-/- hTDP1 cells, no CPT, ATP luminescence, 48 h | AID 686978, 2013; further: nearly all actives have a fitted effect of over 55% in size
#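 Camptothecin absent (DMSO only). Human TDP1-complemented DT40 knockout cells, 400 cells/well, 37 °C for minimum 48 hr; ATP measured via CellTiter-Glo, 30 min dark incubation, luminescence.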
# Hits are given with their value; - = inactive; ? = inconclusive; . = no result shown; [ ] = dose if it differs, or a comment. The call rests on the fitted dose curve; in most records, active means well fitted curve in the direction sought with a large enough effect; inconclusive means small, poorly fitted or top-dose-only effect, or another doubt; inactive means no such curve, though single readings can be large; an effect the other way counts as inactive or inconclusive.
SMILES,ELG1 repair inh,Gal4-VP16 FLuc,DT40 TDP1 CPT,ALOX12 inh,RORg inh,DT40 TDP1 no CPT
CC(C)(C)C(=O)N1CCC(F)(c2nc(-c3ccncc3)no2)CC1,.,.,.,-,.,.
Cc1ccc(NC(=O)c2ccccc2N2C(=O)C3C4C=CC(C5CC45)C3C2=O)cc1C (configuration not stated),-,-,21µM,?,-,?
CC1CN(S(=O)(=O)c2cccc(C(=O)OCC(=O)N3CCCCCC3)c2)CC(C)O1 (configuration not stated),-,.,-,-,.,-
Cc1cc(NC(=O)CN2C(=O)NC3(CCCCCC3)C2=O)ccc1Br,?,.,?,-,.,21µM
O=C(Nc1ccc(-c2nc3ccccc3o2)cc1)c1cc(-n2cnnc2)ccc1Cl,?,?,18µM,-,?,?
O=C(NNc1ccccc1[N+](=O)[O-])NC1CCCCC1,-,-,-,-,-,-
CCCc1ccc(S(=O)(=O)N2CCN(C(C)C(=O)NC3CCCC3)CC2)cc1 (configuration not stated),-,.,-,-,.,?
NC(=O)c1ccsc1NC(=O)c1ccc(S(=O)(=O)N2CCCc3ccccc32)cc1,20.6µM,-,16.4µM,-,?,18.4µM
O=C(O)c1cccc(NC(=S)NC(NC(=O)c2ccco2)C(Cl)(Cl)Cl)c1 (configuration not stated),-,-,-,-,-,-
CC(C)NC(=O)CN(C)c1nc(-c2ccncc2)nc2ccccc12,.,.,.,-,.,.
NNC(=O)CCn1nnc2ccccc21,-,-,-,-,-,-
O=C(O)c1ccc(/C=N/NC(=O)c2cc3c(ccc4ccccc43)o2)cc1,-,-,?,-,-,-
COc1cc(OC)cc(-n2nnnc2SCC(=O)N2CCCc3ccccc32)c1,?,-,?,-,-,?
Cn1nc(-c2ccc(Cl)cc2)c2cc(C(=O)Oc3ccccc3Cl)sc21,.,.,.,-,.,.
CCOC(=O)CN1C(=O)C(C)(C)Oc2ccc(C(=O)Nc3ccccc3)cc21,13µM,-,?,-,?,?
COc1ccc(CNc2nc(Cl)nc3nc[nH]c23)cc1,.,.,-,.,.,?
CCc1c(C(=O)NCc2cccnc2N2CCOCC2)cnn1-c1ccc(F)cc1,.,.,.,-,.,.
CC(C)NC(=O)C(=O)NCCc1c[nH]c2ccccc12,.,.,.,-,.,.
CN(C(=O)COC(=O)c1nc(Cl)c(Cl)c(Cl)c1Cl)C1CCS(=O)(=O)C1 (configuration not stated),?,?,20.6µM,-,?,20.6µM
O=C(COc1ccccc1)Nc1cccc(S(=O)(=O)N2CCCC2)c1,-,.,-,-,.,-
COc1ccc(NC(=O)Cn2nnc(C(=O)NCc3cccs3)c2N)cc1,?,-,?,-,-,?
CC(=O)N1CCN(C(=O)c2ccc3c(ccn3Cc3ccccc3)c2)CC1,.,.,.,-,.,.
Cc1ccc(CN2C(=O)OC(c3cccc(NC(=O)Cc4ccccc4)c3)C2C(=O)N2CCCC2)cc1 (configuration not stated),.,.,.,-,.,.
O=C(O)c1cccc(COc2ccc(Br)cc2)c1,.,.,.,-,.,.
O=C(c1ccccc1)N1CCSc2ccc(Cl)cc21,.,.,.,-,.,.
SMILES,ELG1 repair inh,Gal4-VP16 FLuc,DT40 TDP1 CPT,ALOX12 inh,RORg inh,DT40 TDP1 no CPT
Cc1cc(SCC#N)n2nc(C)c(-c3ccc(Cl)cc3)c2n1,-,?,-,-,16µM,-
O=C1COc2ccc(C(=O)CSc3nc4ccccc4c(=O)n3-c3ccc(Cl)c(Cl)c3)cc2N1,-,-,23µM,-,-,?
COc1ccc(C(C(=O)NC2CCCC2)N(C(=O)c2snc(-c3ccc(F)cc3)c2N)c2cccc(F)c2)cc1 (configuration not stated),-,-,6.51µM,-,-,7.31µM
O=C(CN1C2=NCCN2c2ccccc21)c1ccc(Br)s1,-,-,18.4µM,-,-,?
O=C(NC(c1ccc(Cl)cc1)c1cnccn1)C1CCN(CCCc2ccccc2)CC1 (configuration not stated),.,.,23µM,.,.,?
COc1ccccc1N(C)S(=O)(=O)c1ccc(C(=O)Nc2cc(F)ccc2C)cc1,18µM,.,?,-,.,?
COc1ccc(OC)c(NC(=O)C2CCCN(S(=O)(=O)c3c(C)nn(C)c3C)C2)c1 (configuration not stated),.,.,?,-,.,20.6µM
Cc1cc(CN2CC(Oc3ccc(F)cc3F)C2)no1,.,.,.,-[12.5 µM],.,.
CCCC(=O)N(C)CCOc1ccccc1,.,.,.,-,.,.
COc1ccccc1-n1c(CCn2nc(C)c(Br)c2C)n[nH]c1=S,-,?,-,?,10µM,-
CCNC(=O)COC(=O)c1cc(-c2ccc(OC)cc2)nc2ccccc12,-,-,?,-,-,?
CC(C)Cn1nc(C(=O)N2CCCC2c2nc3ccccc3s2)c2ccccc2c1=O (configuration not stated),.,.,.,-,.,.
CCOC(=O)c1c2c(n3ccccc13)C(=O)c1ccccc1C2=O,.,.,10µM,.,.,10µM
COc1ccccc1N(CC(=O)N1CCN(c2ccccc2)CC1)S(=O)(=O)c1ccc(C)cc1,-,-,18µM,-,-,?
